Source: PubChem BioAssay AID371 (SRMLSC, 2006)
Out of some 3,300 compounds screened, about 280 (8.5%) were called active. The sample holds actives, similar compounds and a random draw of the others, so the mix is not that of the screen.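 The calls were made as follows: active = mean growth inhibition over the two runs of 50% or more; inactive = mean growth inhibition under 50%.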

Test: A549 NSCLC cell proliferation inhibitors – ATP luminescence, human non-small cell lung line, primary screen (AID 371);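 also: compound exposure lasted 72 h before the ATP read; 0% = untreated cell signal and 100% = no luminescence left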
Conditions: at 10 µM, stronger effect = higher value

Growth inhibition, active:
CC[C@H]1CN2CCc3cc(OC)c(OC)cc3[C@@H]2C[C@@H]1C[C@H]1NCCc2cc(OC)c(OC)cc21 78.5%
CCOc1cccc(-c2nnc3sc(C4CCCCC4)nn23)c1 79%
COc1ccccc1-c1nn2c(-c3ccc(C(C)(C)C)cc3)nnc2s1 83.3%
CC(C)(C)c1cccc(/C=N/O)c1O 84.1%
Cc1cccc(OCCN2CSC(=S)N(C)C2)c1 51.6%
Cc1cc(C)n(S(=O)(=O)/C=C/c2ccccc2)n1 68.5%
COc1cc(C2C(C#N)=C(N)Oc3cc(N)ccc32)cc(OC)c1OC (centres undefined) 51.6%
Cc1coc2c(O)cc3c(c12)OC1(N2CCCCC2)C(=O)NCCCC31 (centres undefined) 91.4%
CCCCOc1ccc(C(=O)OC2CC(C)N(C)CC2C)cc1 (centres undefined) 90%
CCOC(=O)c1c(CN2CCN(C)CC2)n(C)c2cc(Br)c(OC)cc12 89.8%
CCCCNc1nc2c(c(=O)n(C)c(=O)n2C)n1Cc1cccc(OC)c1 59.5%
Cc1c(NC(=O)c2coc(=O)c(Br)c2)c(=O)n(-c2ccccc2)n1C 80.5%
Oc1ccc(/C=C/c2cc(O)cc(O)c2)cc1 63.9%
c1ccc(-c2nc(NCC3CCCO3)c3ccccc3n2)nc1 (centres undefined) 60.2%
CCCc1cc(-c2nc(N)ncc2-c2ccc3c(c2)OCCCO3)c(O)cc1OC 78.2%
COc1cc(C2Nc3cccc4cccc(c34)N2)cc(OC)c1OC(C)=O 68.5%
N#CC1=C(SCC(=O)c2ccc(Br)cc2)NC2=C(C(=O)CCC2)C1c1ccco1 (centres undefined) 77.8%
COCCNC(=O)c1c(N)n(CCC2=CCCCC2)c2nc3ccccc3nc12 91.2%
COc1ccccc1C(=O)NC(=Nc1nc2ccccc2o1)NC(=O)c1ccccc1OC 67.3%

Growth inhibition, inactive:
CCN(CC)c1ccc2cc(-c3nnc(-c4ccncc4)o3)c(=O)oc2c1 11.3%
Cc1ccc(OCC(=O)N(C)CCc2ccccn2)cc1 -1.84%
O=C(NC1(C(F)(F)F)C(=O)Nc2c1c(=O)[nH]c(=O)n2-c1ccccc1)c1cccnc1 (centres undefined) 1.94%
Cc1cccc(OCC(=O)NCC(=O)n2nc(C)cc2C)c1 1.47%
Cc1cc(/C(O)=C2\C(=O)C(=O)N(CCN(C)C)C2c2ccncc2)ccc1OCc1ccccc1 (centres undefined) 2.4%
CCOc1nc(-c2ccncc2)nc2ccccc12 10.3%
N#Cc1c(N2CCOCC2)nc(-c2ccco2)c2c1CCCC2 7.04%
CCCCSc1nc(N)c(C#N)c(-c2cccs2)c1C#N 40.8%
CCc1cccc(C)c1N(C(=O)Cn1c(=O)[nH]c2ccccc21)C(C)COC (centres undefined) 17.6%
Cn1c(=O)c2c(nc(NCc3ccc4c(c3)OCO4)n2Cc2ccccc2Cl)n(C)c1=O 20.1%
Cc1cccc(NC(=O)c2cc(N3CCOCC3)nc3ccccc23)c1 2.86%
CCCOc1ccc(C(C)=O)cc1CSCCC#N 8.19%
Cc1ccc(C(=O)NCC(C)(C)O)cc1 4.92%
O=C(O)CCCC(=O)Nc1ccn(-c2ccccc2)n1 -9.55%
CCCc1cc(=O)oc2c(CN3CCN(C)CC3)c(O)c(Cl)cc12 1.1%
Cc1cccn2c(=O)c3cc(C(=O)NCc4cccnc4)c(=N)n(C)c3nc12 -1.19%
Cc1nn(C)cc1C1C2=C(CC(C)(C)CC2=O)OC2=C1C(=O)CC(C)(C)C2 1.38%
COc1ccc(C(=O)N/C(N)=N/c2nc3ccccc3o2)cc1 28.8%
O=C(Cc1cscn1)c1ccc(O)cc1O 2.87%
CCSc1nnc(NC(=O)C(C(F)(F)F)C(F)(F)F)s1 7.68%
COc1ccc(CC(=O)OCN2C(=O)c3ccccc3C2=O)cc1 2.96%
c1cncc(-c2nnc3sc(-c4ccco4)nn23)c1 3.63%
Clc1ccc(-c2nnc3sc(Cc4cccs4)nn23)cc1 15%
Brc1cccc(-c2cnc3n2CCCCC3)c1 24.1%
CCC(=O)Nc1nc(C)c(Oc2ccccc2)c(=O)[nH]1 1.39%
COc1ccccc1C1/C(=C(/O)c2ccc(C)cc2)C(=O)C(=O)N1CCN1CCOCC1 (centres undefined) 2.55%
COC(=O)c1cccc(Nc2cc(C)nc(-c3ccccc3O)n2)c1 17.6%
Cc1cc(C)n(S(=O)(=O)Cc2ccccc2)n1 6%
CCC(=O)Nc1cccc(-c2nnc(SCC(=O)NCc3ccco3)n2C)c1 -4.64%
N#CC(C(=O)Nc1ccc(Cl)c(Cl)c1)=C1Nc2ccccc2N1 38.8%
CCCSc1nnc2n(-c3ccccc3OC)c(=O)c3c4c(sc3n12)CCC4 15.6%
O=C1CCCN1c1ccc(S(=O)(=O)NCc2ccco2)cc1 0.41%
CCOC(=O)N1CC=C2C(C#N)=C(N)C(C#N)(C#N)[C@H](c3cccs3)[C@H]2C1 8.61%
N#Cc1ccc(-c2ccco2)nc1SCC(=O)c1ccc(Cl)cc1 36.8%
COc1ccccc1Nc1ncnc2c1cnn2-c1cccc(C)c1 6.73%
O=C(OCCN1CCOCC1)c1ccc2c(c1)OCCO2 -1.1%
COCCOC(=O)C1=C(C)NC(SCC(=O)NC(C)(C)C)=C(C#N)C1c1ccco1 (centres undefined) 32.6%
O=C(Cc1ccccc1)Nc1cccc(-c2nnc(-c3ccco3)o2)c1 24%
CC(C)c1nc(NCCN2CCOCC2)c(C#N)c2c1COC(C)(C)C2 20.7%
CCn1cc(C(=O)NCCCN(C)C)c(=O)c2cc(F)c(N3CCN(C)CC3)cc21 8.61%
CCOc1cccc(-c2nnc3sc(COc4ccccc4)nn23)c1 3.57%
Cn1c(=O)oc2cc(C(=O)c3ccccc3)ccc21 13.3%
O=S1(=O)C[C@@H](N2CCOCC2)[C@H](N2CCOCC2)C1 3.83%
CN(C)c1nc(OCCOC(=O)Nc2ccc(Cl)cc2Cl)nc(N(C)C)n1 25.3%
O=C(CNC1C(=O)Nc2ccccc21)Sc1ccccc1 (centres undefined) -5.29%
CCOC(=O)C1/C(=N\O)CC(C)(O)C(C(=O)OCC)C1c1ccc(N(C)C)cc1 (centres undefined) 7.47%
CC(NC(=O)OCc1ccccc1)C(=O)OCN1C(=O)c2ccccc2C1=O (centres undefined) 2.01%
OCCNc1nc(-c2ccccc2)c2ccccc2n1 -2.09%
Cc1nn(CC(=O)N2CCOCC2)c(=O)c2ccccc12 2.14%
COCCCNC(=O)C(C#N)c1nc2ccccc2nc1N1CCCC1 (centres undefined) 9.56%
CCOC(=O)COc1nc(N(C)C)nc(N(C)C)n1 -5.85%
CCCCNC(=O)C(C#N)c1nc2ccccc2nc1N1CCN(Cc2ccc3c(c2)OCO3)CC1 (centres undefined) 11.1%
CCc1nc(N2CCN(C(=O)c3ccccc3)CC2)c(C#N)c2c1COC(C)(C)C2 36.6%
O=C1NC(=O)C(c2cn(-c3ccccc3)nc2-c2ccc(F)cc2)N1 (centres undefined) 10.6%
CCC(C)Nc1nc(OC)nc(N(C)C#N)n1 (centres undefined) -4.98%
CCOC(=O)CC1=C(C(=O)OCC)C(c2ccc(OC)c(OC)c2)C(C#N)=C(N)O1 (centres undefined) -2.02%
Cc1nc2c(o1)CCc1ccccc1C2O (centres undefined) 0.13%
Clc1ccc(-n2ncc3c(NCc4cccs4)ncnc32)cc1 20.6%
Cc1nnc2n(-c3ccccc3)c(=O)c3c4c(sc3n12)COC(C)(C)C4 -0.59%
CCOC(=O)c1[nH]c2ccccc2c1NC(=O)CCN1CCN(C(=O)OCC)CC1 1.45%
CCOC(=O)c1cnc(SC2CC(=O)N(c3cccc(OC)c3)C2=O)nc1N (centres undefined) -4.72%
COc1ccccc1NC(=O)CSc1nnc(-c2ccc(NC(C)=O)cc2)n1C -3.92%
CC(C)Cc1nc(N2CCCCC2)c(C#N)c2c1CCC2 20.9%
Oc1c(C=NCc2ccncc2)sc2ccccc12 3.71%
COCCCn1cnc2c(c1=O)c1nc3ccccc3nc1n2CCc1ccccc1 26.2%
OC(CCN1CCCCC1)(c1ccccc1)C1CCCCC1 (centres undefined) 1.96%
CCCCC(=O)Nc1c(O)c2ccccc2[nH]c1=O 3.38%
CCOC(=O)c1c(C)[nH]c(/C(C)=N/O)c1C 12.8%
CCC(=O)Nc1ccc(-c2nnc(-c3ccccc3)o2)cc1 33.7%
COc1ccccc1C(=O)NCC(=O)n1nc(C)cc1C 4.23%
COc1cc(C2C(C(C)=O)=C(O)C(=O)N2c2ccc(Br)cn2)ccc1O (centres undefined) 3.52%
Fc1ccccc1-c1nc(N2CCCCC2)c2ccccc2n1 47.5%
Cc1nnc(SCCC#N)n(CCC#N)c1=O -2.27%
C=C(C)CN1CCN(c2c(CCC#N)c(C)c(C#N)c3nc4ccccc4n23)CC1 25.9%
Cn1nnnc1-c1cc(Br)ccc1NC(=O)c1ccccc1 10.8%
COC(=O)/C=c1/s/c(=C(/C#N)C(=O)N2CCCCC2)n(-c2ccccc2)c1=O -4.39%
CCOC(=O)C(C(=O)OCC)N(C#N)c1nc(SC)nc(N(C)C)n1 -4.38%
Fc1ccccc1-c1nc(NCCCN2CCOCC2)c2ccccc2n1 4.04%
CC[C@H]1OC(=O)C[C@@H](O)[C@H](C)[C@@H](O[C@@H]2O[C@H](C)C[C@H](N(C)C)[C@H]2O)[C@@H](CC=O)C[C@@H](C)C(=O)C=C[C@]2(C)O[C@H]2[C@@H]1C 24.4%
CCCc1cc(-n2ccnc2C)n2c(nc3ccccc32)c1C#N -0.15%
